Results reported in PubChem BioAssay (NCI).
This is part of a sample that, as a whole, favours compounds with a hit. Of some 83,000 tested, about 20% had one in any assay.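 Single-dose data. Exposure time 48 hours. Values below 10 considered active.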 A number with no mark means an inactive call. Active and inactive are the calls of the source.

Tests used:
Experiment in all cases: NCI-60 one-dose screen, 48 h (100 = growth as untreated, 0 = no growth, -100 = all killed)
Settings in all cases: 10 µM unless noted
[1] = system: T-47D breast
[2] = system: BT-549 breast
[3] = system: MDA-MB-435 melanoma
[4] = system: SW-620 colon
[5] = system: MCF7 breast
[6] = system: HCT-116 colon
[7] = system: HCC-2998 colon
[8] = system: KM12 colon

SMILES	growth [1]	growth [2]	growth [3]	growth [4]	growth [5]	growth [6]	growth [7]	growth [8]
Nc1nc(NC(=O)Nc2ccc(C(=O)O)cc2)nn1-c1ccc(S(N)(=O)=O)cc1	102%	91.3%	98.2%	87.7%	98.7%	95.4%	107%	89.6%
Cc1ccc(S(=O)(=O)OCCCOS(=O)(=O)c2ccc(C)cc2)cc1	99.3%	96.2%	101%	103%	91.2%	94.1%	99.7%	99.1%
CCn1c(-c2cc3c([nH]c4ccccc43)c(-c3cccc(O)c3)n2)n[nH]c1=S	11.7%	26.7%	-24.2% (active)	62.8%	32.6%	48.2%	68.3%	28.4%
FC(F)(F)c1ccc(Cn2cc(CSc3nc4ccccc4s3)nn2)cc1	90%	92.3%	101%	98.1%	92.8%	98.2%	104%	99%
Cc1nc2sc(C(=O)Nc3cccc(Br)c3C)c(N)c2cc1C(O)c1ccccc1 (configuration not stated)	25.3%	28.2%	3.98% (active)	20.4%	10.9%	6.83% (active)	11.3%	5.99% (active)
Cc1ccc(-c2nc(/C=C3/C(=O)Nc4ccc(F)cc43)c3ccccn23)cc1	100%	111%	86.7%	44.3%	35.5%	55%	95%	81.7%
Clc1ccc(-c2cc(-c3ccccc3)nc(NCCNc3ccnc4cc(Cl)ccc34)n2)cc1	11.8%	88.3%	-56.9% (active)	-63% (active)	-76.8% (active)	-79.4% (active)	-88.9% (active)	-5.53% (active)
CC(C)=CCNc1ncnc2c1ncn2C1OC(CO)C(O)C1O (configuration not stated)	-57% [1 mM] (active)	-51.7% [1 mM] (active)	23.9% [1 mM]	-2.16% [1 mM] (active)	-60.7% [1 mM] (active)	-13.7% [1 mM] (active)	-62.5% [1 mM] (active)	10.6% [1 mM]
O=C1Nc2ccccc2/C1=C\c1c[nH]c2ccc(Br)cc12	26.6%	116%	69%	93.7%	29.5%	85.8%	71.6%	12.9%
CN(Cc1cnc2nc(N)nc(N)c2n1)c1ccc(C(=O)NC(CCC(=O)O)C(=O)O)cc1Br (configuration not stated)	44.3%	61.9%	39.5%	28.6%	19%	19.8%	57.1%	28.4%
Cc1ccc2nc(/C(C#N)=C(/CCCO)NC(Cc3ccccc3)C(=O)OCc3ccccc3)[nH]c(=O)c2c1 (configuration not stated)	93%	94.2%	89.5%	110%	99.8%	96.9%	-12.5% (active)	109%
COc1cc(-c2nc3c(ncc4ccc(=O)n(-c5ccccc5)c43)s2)cc(OC)c1OC	37.9%	61.8%	81%	89.4%	55.1%	79.6%	85%	79.3%
Clc1ccccc1-c1cnn2cc(-c3ccccc3)cnc12	78.9%	83.1%	44.8%	76.9%	75.3%	69%	85.9%	63.8%
O=C(CSc1nnc(-c2cc(-c3ccccc3)nc3ccccc23)n1-c1ccccc1)Nc1ccc(C(=O)/C=C/c2ccc(Cl)cc2)cc1	73.8%	92.4%	96.5%	93.3%	78.5%	86.5%	100%	75.4%
Nc1nc(N)c2c(n1)NC(c1cccc(Nc3ccnc4cc(C(F)(F)F)ccc34)c1)CC(c1ccccc1)=N2 (configuration not stated)	83.4%	114%	-30.4% (active)	32.4%	16.9%	21%	54.2%	33.5%
CCOC(=O)c1[nH]c2c(c1C)-c1[nH]c(=O)c(S(=O)(=O)c3ccccc3)cc1SC2	1.66% [100 µM] (active)	32.7% [100 µM]	24.2% [100 µM]	49.1% [100 µM]	28.2% [100 µM]	24.9% [100 µM]	75.1% [100 µM]	28.1% [100 µM]
CCCn1cnc2c(c1=N)C(c1ccc(F)cc1)c1sc3c(F)cccc3c1O2 (configuration not stated)	53.9%	63.9%	-35.6% (active)	25.1%	15.1%	36.3%	76.9%	36.1%
CN1CCN(CCOc2ccc(-c3cnc4c(-c5cccc(F)c5F)cnn4c3)cc2)CC1	85.4%	50.4%	-66.1% (active)	-68.9% (active)	-23.8% (active)	-65% (active)	101%	-68.9% (active)
N#C/C(=C\c1cn(Cc2ccccc2)c2ccccc12)C(=O)Nc1ncc(Cc2ccccc2Cl)s1	-29.3% (active)	52.8%	-15.1% (active)	2.61% (active)	23.8%	0.288% (active)	58.4%	26.4%
COc1ccc(-c2nn(-c3ccccc3)cc2/C=C/C(=O)NNC(=O)Nc2ccc(C)cc2)cc1	92.3%	114%	99.9%	95.1%	91.9%	77.7%	96.7%	101%
CN1CCN(C(=S)SCCCCOc2cc(=O)oc3ccccc23)CC1	55.6%	81.3%	96.7%	100%	78.6%	86.8%	98.1%	85.4%
COC(=O)c1c2c(n3ccccc13)C(=O)c1ccccc1C2=O	73.4%	68.1%	84.6%	40.9%	42.5%	27.9%	88.3%	49.7%
COc1ccc(/C=C/C(=O)c2cc(OC)c(OC)c(OC)c2)cc1OCC(=O)Nc1nc2ccc(OC(F)(F)F)cc2s1	24.3%	25.7%	-51.3% (active)	6.16% (active)	4.06% (active)	-75.5% (active)	90.6%	-14.3% (active)
COc1cc(/C=C/C(=O)/C=C(O)/C=C/c2ccc(OC(=O)C34CC5CC(CC(C5)C3)C4)c(OC)c2)ccc1OC(=O)C12CC3CC(CC(C3)C1)C2	97.9%	104%	106%	98.4%	98.5%	89.9%	106%	113%
O=C(C1CCCCC1)[C@@H]1[C@]2(C(=O)NC3CCCCC32)[C@@H]2CCCN2[C@@]12C(=O)NC1CCC(Cl)CC12 (some centres not stated)	-69% [100 µM] (active)	-91.6% [100 µM] (active)	-91% [100 µM] (active)	-89.6% [100 µM] (active)	-51.4% [100 µM] (active)	-91.2% [100 µM] (active)	-84.8% [100 µM] (active)	-86% [100 µM] (active)
CC1(C)CC[C@]2(CO)CC[C@]3(C)[C@H](CC[C@@H]4[C@@]5(C)CCCNC(C)(C)[C@@H]5CC[C@]43C)[C@H]2[C@H]1O	88.8%	89.3%	82.7%	54.2%	55.2%	50.2%	38.2%	77.9%
COc1cccc(NCc2nnc(Nc3ccc(Cl)cc3)c3ccccc23)c1	-8.49% (active)	-12.2% (active)	-10.3% (active)	11.9%	-1.96% (active)	-44.2% (active)	2.79% (active)	-24.9% (active)
CC1CCN(C(=O)CCCl)c2ccccc21 (configuration not stated)	121%	96.3%	123%	91.3%	97.5%	97.3%	86.1%	102%
CN1CCN(c2ccc3nc4c(nc3c2C(F)(F)F)C(=O)c2ncccc2C4=O)CC1	-28.4% (active)	-97% (active)	-91.8% (active)	4.71% (active)	-57% (active)	0.984% (active)	-26.9% (active)	13%
